Hits are enriched below; roughly 4.6% of the tested compounds scored in any of these assays.
SKKanGAS inh: blocks kanamycin growth of S. pyogenes SKKanGAS strain | BacTiter-Glo, 6 h | inhibition, % at 7.5 µM | 300,000 compounds, 1.3% hits;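 active = mean replicate score, as percent of positive control median, at least 50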;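 note: strain carries kanamycin resistance gene driven by streptokinase promoter and grows in 40 µg/ml kanamycin; loss of luminescence reflects streptokinase promoter inhibition or plain growth inhibition; 0% = median of DMSO wells and 100% = positive control at its reference dose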
PfHsp90 yeast 2: reduces growth (ATP signal) of yeast expressing P. falciparum Hsp90. AID 504621. S. cerevisiae expressing PfHsp90, BacTiter-Glo ATP, 48 h; yeast lacking PDR1 and PDR3 efflux regulators. inhibition, % at 9.4 µM. 310,000 compounds, 0.32% hits;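 active = every replicate shows inhibition above about 80%, whatever the replicate mean, limit read from the data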;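 note: 0% = DMSO neutral controls and 100% = 20 µM radicicol positive controls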
tim10-1 inh: tim10-1 yeast growth inhibition | S. cerevisiae tim10-1 ts strain growth, BacTiter-Glo, 24 h | inhibition, % at 20 µM | 330,000 compounds, 2.2% hits;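 active = inhibition of at least 40%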;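 note: mutant grown at 25 °C; 0% = DMSO wells with yeast and 100% = wells holding no yeast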
NLRP3 yeast inh: NALP3 inhibition in yeast. 330,000 compounds, 0.39% hits. AID 2825. Yeast reconstituted NLRP3/ASC/caspase-1, beta-gal luminescence, 24 h. inhibition, % at 10 µM;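 active = inhibition of 50% or more; inactive = inhibition below 50%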;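 note: plate controls were induced DMSO wells for no effect and uninduced yeast grown without galactose for full effect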
tim23-1 inh: inhibits growth of tim23-1 mutant yeast. 330,000 compounds, 1.3% hits. inhibition, % at 20 µM. S. cerevisiae tim23-1 growth, BacTiter-Glo luminescence, 24 h;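 active = growth inhibition of the mutant yeast at or above 50%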;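 note: temperature-sensitive mutant grown at 25 °C; plate controls were DMSO-treated mutant yeast for no effect and medium wells lacking yeast for full effect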
TIM10 inh: growth inhibitors of TIM10 yeast strain. S. cerevisiae TIM10 strain growth, BacTiter-Glo luminescence, 24 h. inhibition, % at 10 µM. 330,000 compounds, 1.4% hits;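 active = inhibition of 40% or more at the single tested concentration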;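 note: wild-type TIM10 isogenic control strain grown at permissive 25 °C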
tim23-1 confirm: confirmation of tim23-1 mutant yeast growth inhibitors; S. cerevisiae tim23-1 growth, BacTiter-Glo luminescence, 24 h; AID 463218; shares compounds with tim23-1 inh; 4,400 compounds, 83% hits; inhibition, % at 20 µM;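 active = inhibition above about 39% in either of two replicate wells at 20 µM, limit read from the data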;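 note: temperature-sensitive tim23-1 mutant grown at 25 °C; 0% = DMSO wells with yeast and 100% = medium wells without yeast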
Starred values were filed as active, the others as inactive; nt = no result given; ! = not active in a repeat.

SMILES | SKKanGAS inh | PfHsp90 yeast 2 | tim10-1 inh | NLRP3 yeast inh | tim23-1 inh | TIM10 inh | tim23-1 confirm
O=C(NC(=S)Nc1cccc2cc(O)ccc12)c1ccco1 | -3 | -12 | 29 | 2 | 22 | 3 | nt
N#C/C(=C\c1ccccc1)C(=O)NNS(=O)(=O)c1cccc([N+](=O)[O-])c1 | nt | -4 | 3 | 14 | 14 | 0 | nt
O=C(CN1C(=O)C(=O)N(CCC2=CCCCC2)C1=O)c1c[nH]c2ccccc12 | nt | -1 | 13 | 6 | 60* | 40 | 39*
CC(=O)Nc1cccc(NC(=O)Cc2cccs2)c1 | 2 | -9 | 12 | 9 | 7 | -7 | nt
CCC1CCCCN1S(=O)(=O)c1ccc(NC(=O)c2ccncc2)cc1 (stereo not given) | -4 | 18 | 32 | -5 | 79* | 24 | 30
Cc1ccc(-c2nnc(NC3CCCC3)s2)cc1 | 22 | -23 | 17 | 47 | 53* | 15 | 42*
COc1ccccc1C(=O)Oc1ccc2ccc(=O)oc2c1 | -2 | 14 | 18 | 11 | 69* | 36 | 52*
Clc1nssc1=Nc1nncs1 | nt | 5 | 32 | 7 | 52* | 8 | 76*
O=C(Nc1nccs1)c1ccc(-c2ccccc2[N+](=O)[O-])o1 | 8 | -27 | -2 | -1 | 29 | 19 | nt
Cc1ccc(-c2csc(NC(=O)c3ccccc3Cl)c2C(=O)O)cc1 | 11 | 13 | 19 | 22 | 64* | 16 | -24
Cc1cccc(Oc2sc(C(=O)c3ccccc3)c(N)c2C#N)c1 | 36 | -19 | 33 | 18 | 55* | 31 | 42*
CNC(=S)N/N=C/c1ccc(-c2ccc(Cl)c([N+](=O)[O-])c2)o1 | -9 | 4 | 7 | 22 | -8 | 3 | nt
C#CC[N+](C)(C)CCCCCCCCCC | 3 | -20 | 1 | 16 | 10 | 17 | nt
O=C(O)c1cc(N=Nc2c(O)ccc3ccccc23)cc(C(=O)O)c1 | nt | 11 | nt | nt | nt | nt | nt
Cc1cc([N+](=O)[O-])ccc1NC(=S)NC(=O)Cc1ccccc1 | 4 | nt | 35 | 37 | 50* | 30 | 27
N#C/C(=C/c1ccc(F)cc1)S(=O)(=O)c1ccccc1 | 0 | 6 | 18 | 4 | 17 | 3 | nt
CC(C)(C)C(=O)Nc1nnc(SCC(=O)Nc2nccs2)s1 | -2 | 9 | 8 | 17 | 2 | 1 | nt
COc1ccc(CCCC(=O)N/N=C/c2ccc(C)cc2)cc1 | 8 | -19 | 31 | 34 | 56* | 0 | 51*
CN(C)C(=O)N1CCC(C(=O)N2CCCC(C(=O)c3cccc4ccccc34)C2)CC1 (stereo not given) | 18 | -57 | 23 | 3 | 13 | -11 | nt
CCNS(=O)(=O)c1ccc(CCC(=O)N2CCc3ccccc3C2)cc1 | -2 | -3 | 18 | 17 | 13 | 0 | nt
COc1ccc(NC(=S)Nc2ccc(C)c(S(=O)(=O)N3CCCCC3)c2)cc1 | 24 | nt | 16 | 9 | 25 | 19 | nt
CC(=O)c1ccccc1OC(=O)COc1ccc(Cl)cc1C | 8 | -19 | 21 | -4 | 54* | 25 | 46*
N#C/C(=C(/O)CSc1ccccn1)c1nc2ccccc2s1 | 0 | 28 | -21 | 19 | 22 | 11 | nt
COc1cc(CC(=O)OCC(=O)NCCc2ccc(S(N)(=O)=O)cc2)cc(OC)c1OC | nt | -15 | 5 | 0 | 10 | -4 | nt
CC(CCC(C)C(C)(C)C)[C@@H]1CC[C@H]2C3C[C@H](OS(O)(=S)=S)[C@H]4C[C@H](OS(O)(=S)=S)[C@@H](OS(O)(=S)=S)C[C@]4(C)[C@H]3CC[C@]12C (stereo not given in full) (tested in a mixture with another compound) | nt | 109* | -62 | 17 | 56*! | -59 | 11
CC1CCc2c(sc3nc(C(C)(C)C)nc(N4CCN(C(=O)CCl)CC4)c23)C1 (stereo not given) | 70* | 59 | 21 | 14 | 50* | 24 | 53*
CCN(CC)S(=O)(=O)c1ccc(S(=O)(=O)N2CCCC(C(=O)NC3CC3)C2)cc1 (stereo not given) | -6 | -2 | -12 | 2 | -2 | 6 | nt
O=C(CSc1nc(=O)n(CCCN2CCOCC2)c2c1CCCC2)Nc1cccc(F)c1 | -10 | -6 | 5 | 13 | 9 | 11 | nt
COc1ccccc1Nc1ccc([N+](=O)[O-])cc1N | 12 | -6 | 36 | 31 | 55* | 27 | 41*
O=C(Nc1oc2ccccc2c(=O)c1-c1ccc(Br)cc1)c1ccco1 | 18 | -3 | 19 | 29 | 52* | 24 | 41*
